# Myeloid diff 2: promotes myeloid progenitor differentiation; ER-HoxA9 myeloid progenitors, lysozyme-GFP differentiation, flow cytometry; calls only at 10 µM; hit rate 1% among 360,000; AID 624256;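 active = normalized GFP-positive differentiation at or above the plate's own cutoff, the solvent-only control mean plus 3 SD; inconclusive = no clear call, values can overlap the other calls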;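 also: cells exposed to compound for four days before flow analysis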
# CRFR2-BP antag: blocks CRF-induced signaling of the CRF-BP/CRF-R2 complex. HEK293 CRF-R2/CRF-BP, CRF-induced calcium fluorescence. inhibition, % at 11.8 µM. hit rate 0.59% among 350,000. AID 588475;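 active = inhibition of the ligand-induced calcium signal above about 50% at the single tested concentration, limit read from the data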
# CRFBP-R2 agonist: CRF-BP/CRF-R2 complex agonism | HEK293 CRF-R2/CRF-BP, calcium dye fluorescence (FLIPR); percent of saturating CRF peptide response | activation, % at 13.2 µM | hit rate 0.46% among 350,000 | AID 588473;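 active = activation of at least 50%, plus an integration ratio under a set limit after plate pattern correction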;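 also: plate controls were neutral control wells without compound for no effect and CRF at EC100 for full effect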
# RTF Ca sens inh: cardiac RTF calcium desensitization. P19429+P45379. IANBD-labeled cardiac RTF, Ca2+ fluorescence. inhibition, % at 7.15 µM. hit rate 0.12% among 340,000;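 active = inhibition above the mean inhibition of all tested compounds plus 3 SD, cut at about 17% in these data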;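 also: assay run at fixed EC70 calcium of 1.6 mM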
# cardiac RTF act: cardiac RTF calcium sensitization | P19429+P45379 | IANBD-labeled TnC RTF fluorescence at EC20 calcium; 0% EC20 calcium, 100% full calcium | activation, % at 7.2 µM | hit rate 0.24% among 340,000 | AID 493008;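 active = activation above the mean over all tested compounds plus 3 SD, cut at about 30% in these data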;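 also: rise in fluorescence read as greater calcium sensitivity of cardiac thin filaments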
# Myeloid diff: myeloid differentiation induction; shares compounds with Myeloid diff 2; ER-HoxA9 myeloid progenitors, GFP/Mac1 double-positive flow; calls only; hit rate 2% among 2,300; AID 651706;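 active = share of green or green-and-red cells above 9 and 9% in run 1 or 4 and 3% in run 2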
# GFP autofluor: flagged as fluorescent in myeloid differentiation counter-screen; shares compounds with Myeloid diff 2; ER-HoxA9 myeloid progenitors, no estrogen, GFP autofluorescence flow cytometry; vehicle wells 0%, positive control 100%; fluorescence response, % (test concentration not listed); hit rate 7.4% among 2,300; AID 651707;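 active = over 5% cells positive for green fluorescent reporter, or over 2% positive for both it and APC stain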;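 also: range taken on the double positive population between DMSO and positive control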
# * hit, by the source's call; i = inactive; ? = inconclusive; nt = no result given; + = active, no number. Rows were chosen to be rich in hits. Some 2.2% of all compounds tested hit in one or more screens of this group.
SMILES,Myeloid diff 2,CRFR2-BP antag,CRFBP-R2 agonist,RTF Ca sens inh,cardiac RTF act,Myeloid diff,GFP autofluor
CCc1ccc(NC(=O)/C(C#N)=C/c2cc3ccc(C)cc3nc2N2CCOCC2)cc1,i,-65,39,10,1,nt,nt
COc1cc(CNc2ccc3[nH]c(=O)[nH]c3c2)ccc1OCc1ccc(Cl)cc1,i,8,2,-7,11,i,0
COCCCNC(=O)Cn1nnc(-c2ccc(NC(=O)c3ccc(F)cc3)cc2)n1,i,17,6,-16,5,i,0
Cc1cccc(NC(=O)CSc2nc3ccccc3nc2N2CC(C)OC(C)C2)c1 (stereo not drawn),i,18,-1,-3,-2,nt,nt
COc1ccc(CCNC(=O)c2c[nH]c3ccccc3c2=O)cc1OC,i,-1,-2,-5,14,nt,nt
COc1ccc(CNc2ccccc2)cc1Br,i,13,-1,-4,-7,i,0
O=C1C=C(O)CC2(CCCCC2)C1,+,nt,nt,nt,nt,i,0
Nc1nnc(CCOc2ccccc2Cl)s1,i,-42,0,-4,5,i,0
O=C(Nc1cccc2ccccc12)/C(=C\c1cccc([N+](=O)[O-])c1)NC(=O)c1cccs1,+,1,-2,-4,5,i,0
Fc1ccc(C2CC(c3ccco3)=NN2c2ccccc2)cc1 (stereo not drawn),i,-17,2,7,-2,nt,nt
COc1ccccc1C(C)NC(=O)Cc1ccc(S(=O)(=O)N2CCOCC2)s1 (stereo not drawn),i,-17,0,-3,-5,nt,nt
c1ccc(COc2ccc(-c3cc4nc(NCCCn5ccnc5)ccn4n3)cc2)cc1,i,nt,nt,nt,nt,i,0
CCc1c(C)nc2ncnn2c1NC1CCCc2ccccc21 (stereo not drawn),i,10,-10,-19,11,i,0
CCN(CC)C(=O)c1cccc(-c2csc(C(O)c3ccccc3)n2)c1 (stereo not drawn),i,nt,nt,nt,nt,nt,nt
CC1=CCC2(CO)COC(c3ccccc3O)C1C2 (stereo not drawn),i,2,0,1,6,nt,nt
COc1cccc(-c2csc(N3CCN(CC(=O)Nc4ccc5c(c4)OCO5)CC3)n2)c1,i,27,-1,0,-3,i,0
COc1cc(NC(=S)Nc2ccccn2)c(OC)cc1Cl,i,-3,1,-11,1,i,0
CCCCc1c(Cc2ccccc2)ncn1CCc1ccccc1OC,i,nt,nt,nt,nt,nt,nt
O=C(Nc1ccc(S(=O)(=O)N2CCCCC2)cc1)c1ccc(=O)[nH]c1,i,-4,-1,9,-6,nt,nt
O=C(CC1SC(N2CCCC2)=NC1=O)Nc1ccc(C(=O)N2CCN(c3cccc(Cl)c3)CC2)cc1 (stereo not drawn),i,4,1,-4,-8,nt,nt
O=C(c1ccc([N+](=O)[O-])o1)N1CCN(c2nc3ccc(F)cc3s2)CC1,i,3,-1,-5,-3,i,0
COc1ccccc1Nc1ncnc2ccccc12,i,27,-4,-15,9,i,0
O=C(Nc1ccccc1)C(Cc1ccccc1)NC(=O)C12CC3CC(CC(C3)C1)C2 (stereo not drawn),+,24,3,-11,3,i,0
CCc1nonc1NC(=O)COc1ccc(Cl)c(C)c1,i,-2,15,-10,6,i,0
COC(=O)C1=C(C)N(Cc2ccccc2)C(=NCc2cc(OC)c(OC)c(OC)c2)N[C@H]1CCc1ccccc1,+,-1,0,-17,1,i,0
SMILES,Myeloid diff 2,CRFR2-BP antag,CRFBP-R2 agonist,RTF Ca sens inh,cardiac RTF act,Myeloid diff,GFP autofluor
C[C@H]1CN([C@@H](C)CO)C(=O)CCCn2nncc2CO[C@H]1CN(C)C(=O)CCC(F)(F)F,i,-3,3,nt,nt,i,0
COc1ccc(N(CC(=O)Nc2ccc3c(c2)OCO3)S(=O)(=O)c2ccc(F)cc2)cc1,i,9,0,-1,-2,nt,nt
COC(=O)C1C(=O)c2c([nH]c(C(=O)OCC3CCCO3)c2C)CC1C (stereo not drawn),i,13,4,-11,1,i,0
COc1ccc(C(=O)NC(=S)Nc2cccc(S(=O)(=O)N3CCOCC3)c2)cc1,i,-5,7,-3,6,i,0
COc1cc(/C=N/NC(=O)C23CC4CC(CC(C4)C2)C3)cc(Br)c1O,i,-5,-1,6,8,nt,nt
Cc1ccc(C(=O)OCC(=O)c2c[nH]c3ccccc23)cc1NC(=O)c1ccco1,i,23,-3,-10,2,i,0
Cc1ccc(N2CC(C(=O)NC3CC3)CC2=O)cc1 (stereo not drawn),i,0,0,-16,0,nt,nt
O=C(Nn1c(-c2ccc(F)cc2)nc2ccccc2c1=O)C1CCCCC1,i,1,-1,-2,1,nt,nt
Cc1cccc(C)c1OCC(=O)N=Nc1c(O)[nH]c2ccc(Br)cc12,i,10,-2,-6,3,nt,nt
COc1ccc(S(=O)(=O)NC2CC(=O)N(c3cccc(F)c3)C2)cc1OC (stereo not drawn),i,2,0,-20,3,nt,nt
Cc1cccc(NC(=O)COC(=O)CN2C(=O)c3ccccc3C2=O)c1,i,-5,0,nt,nt,nt,nt
Oc1ccc(/C=C/c2ccc3ccccc3n2)cc1,+,0,-1,-13,9,i,20*
O=C(c1cccc(S(=O)(=O)N2CCCC2)c1)N1CCOCC1,i,5,0,-3,2,nt,nt
O=C(Cc1ccc(Cl)cc1Cl)NCC1(N2CCOCC2)CCCCC1,i,0,3,-6,11,i,0
CC(C)CCC(CCNCc1ccccn1)c1ccc(Cl)cc1 (stereo not drawn),i,-17,1,-1,-5,nt,nt
Cc1cc2c3c(c1C)C1(C(=O)N3C(C)(C)CC2C)C(C#N)=C(N)Oc2n[nH]c(C)c21 (stereo not drawn),+,-3,-1,-3,-5,i,0
Clc1cccc(-c2cc3nc4c(c(NCc5ccco5)n3n2)CCCC4)c1,+,-39,1,3,-5,i,0
CCCn1c(SCC(=O)N2c3ccccc3Sc3ccccc32)nc2c1c(=O)n(C)c(=O)n2C,i,20,-2,-6,2,nt,nt
COc1ccc(C(=O)O)cc1S(=O)(=O)N1CCN(Cc2ccc3c(c2)OCO3)CC1,i,-12,0,3,3,i,0
Cc1cc2c3c(c1)C(C)(c1ccccc1)CC(C)(C)N3C(=O)C21C(C#N)=C(N)OC2=C1C(=O)CC(C)(C)C2 (stereo not drawn),i,20,-3,-3,-7,nt,nt
COc1cc(C(=O)NNC(=O)c2cc(-c3ccccc3)n[nH]2)cc(OC)c1C,i,2,-1,-7,-7,i,1
CCc1ccc(CN2CCCC(C(=O)Nc3ccccc3-c3ccc(OC)cc3)C2)o1 (stereo not drawn),i,-6,-1,-8,-2,nt,nt
C=C(C(=O)c1ccccc1)C(C)CC(=O)c1ccccc1 (stereo not drawn),i,17,1,1,0,i,99*
